This is an account of results in PubChem BioAssay (NCI).

Test [1] can be described thus: NCI Yeast Anticancer Drug Screen. Data for the rad50 strain (AID 155).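 Further: 0% = growth of vehicle-only cultures of the same strain.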 Particulars: S. cerevisiae rad50 strain growth inhibition, active compounds read high. The gist of the method: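 Vehicle-treated cultures provide the reference for the growth inhibition reported for compound-exposed, repair-deficient yeast.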
A short description of test [2]: NCI Yeast Anticancer Drug Screen. Data for the mec2-1 strain (AID 157). Particulars: S. cerevisiae mec2-1 strain, active compounds read high. A digest of the protocol: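 Readout is yeast growth inhibition, normalised to vehicle-treated controls, in the mec2-1 strain exposed to compound.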
Test [3] can be described thus: NCI Yeast Anticancer Drug Screen. Data for the sgs1 mgt1 strain (AID 161).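 Further: 0% = growth of cultures given vehicle only.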 Particulars: S. cerevisiae sgs1 mgt1 strain, active compounds read high. The gist of the method: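 Yeast cells carrying a defined DNA-repair defect were exposed to test compounds. Growth inhibition was measured relative to vehicle-treated controls.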
Test [4] can be described thus: NCI Yeast Anticancer Drug Screen. Data for the cln2 rad14 strain (AID 165).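 Further: 0% = growth equal to vehicle treated cultures.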 As to conditions: S. cerevisiae cln2 rad14 strain, active compounds read high. The gist of the method: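 Relative to vehicle controls, growth inhibition of compound-treated cln2 rad14 yeast was recorded.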
Test [5] can be described thus: NCI Yeast Anticancer Drug Screen. Data for the bub3 strain (AID 167). As to conditions: S. cerevisiae bub3 mutant strain, active compounds read high. The gist of the method:
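Mutant yeast screening strain plus compound; vehicle-treated cultures serve as the 0% inhibition reference.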

The nature of test [6]: NCI Yeast Anticancer Drug Screen. Data for the mlh1 rad18 strain (AID 175). As to conditions: S. cerevisiae mlh1 rad18 strain growth inhibition, active compounds read high. A digest of the protocol:
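Test agents were incubated with a yeast strain of defined genotype (DNA damage repair defect). Inhibition of growth was derived by comparison with vehicle-exposed cultures.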

Setting [7] is: at 5.0 µM (retest, dose inferred, filed as 0.5).
The mark [8] stands for this setting: at 50.0 µM (retest, dose inferred, filed as 5.0).

About 79,000 compounds went through this panel and 15% of them were active in at least one assay; those are over-represented in the sample as a whole. A number with no mark means an inactive call. Active and inactive are the calls of the source. No stated cut-off is given here; in the data, active means growth inhibition above about 70%; inactive means the rest.

Turning to `COc1cccc(NC(=O)C(C#N)=C(SC)SC)c1`, the growth inhibition in test [1] (setting [7]) is 30%; in test [1] (setting [8]), 96% (active); in test [2] (setting [7]) it was 25%; in test [2] (setting [8]), 92% (active); in test [3] (setting [7]) it was 49%; in test [3] (setting [8]), 95% (active). Also, the growth inhibition is 91.2% (active) in test [3] (at 50.0 µM); 34% in test [4] (setting [7]); 41% in test [4] (setting [8]); 43% in test [4] (at 50.0 µM); 42% in test [5] (setting [7]); 95% (active) in test [5] (setting [8]). Besides, the growth inhibition in test [5] (at 50.0 µM) is 91.2% (active); in test [6] (setting [7]), 23%; in test [6] (setting [8]), 59%; in test [6] (at 50.0 µM) it was 90% (active).

For `CSS(C)(=O)=O`, the growth inhibition in test [1] (setting [7]) is 59%; in test [1] (setting [8]) it was 98% (active); in test [2] (setting [7]) it was 6%; in test [2] (setting [8]), 99% (active); in test [3] (setting [7]), 10%; in test [3] (setting [8]), 99% (active). The growth inhibition was -4% in test [4] (setting [7]); 98% (active) in test [4] (setting [8]); -1% in test [5] (setting [7]); 99% (active) in test [5] (setting [8]); 3% in test [6] (setting [7]); 95% (active) in test [6] (setting [8]).

Consider `CCC[CH2][Sn]1([CH2]CCC)[O]C2C(CO)OC(n3ccc(N)nc3=O)C2[O]1` (configuration not stated), for which the growth inhibition was 46% in test [1] (setting [7]); 97% (active) in test [1] (setting [8]); 86.8% (active) in test [1] (at 50.0 µM); 83% (active) in test [3] (setting [7]); 99% (active) in test [3] (setting [8]); 88.5% (active) in test [3] (at 50.0 µM). Also, the growth inhibition in test [4] (setting [7]) is 71% (active); in test [4] (setting [8]), 99% (active); in test [4] (at 50.0 µM), 83.6% (active); in test [5] (setting [7]) it was 89% (active); in test [5] (setting [8]) it was 99% (active); in test [5] (at 50.0 µM), 87.3% (active). In addition, the growth inhibition in test [6] (setting [7]) is 26%; in test [6] (setting [8]), 96% (active); in test [6] (at 50.0 µM), 84.2% (active).

Regarding `CCCCC(CC)CNC(=O)/C=C\C(=O)O` (configuration not stated), the growth inhibition in test [1] (setting [7]) is 15%; in test [1] (setting [8]), 85% (active); in test [2] (setting [7]), 11%; in test [2] (setting [8]), 67%; in test [3] (setting [7]), 10%; in test [3] (setting [8]), 96% (active). The growth inhibition in test [4] (setting [7]) is -3%; in test [4] (setting [8]), 60%; in test [5] (setting [7]) it was 6%; in test [5] (setting [8]), 83% (active); in test [6] (setting [7]), 15%; in test [6] (setting [8]), 91% (active).

Turning to `Cc1cc(C)c(C#N)c(Sc2nc(C)c([N+](=O)[O-])c(C)c2C#N)n1`, the growth inhibition in test [1] (setting [7]) is 56%; in test [1] (setting [8]), 54%; in test [1] (at 50.0 µM) it was 66.7%; in test [2] (setting [7]) it was 37%; in test [2] (setting [8]), 44%; in test [2] (at 50.0 µM), 29.7%. In addition, the growth inhibition in test [4] (setting [7]) is 41%; in test [4] (setting [8]), 51%; in test [4] (at 50.0 µM), 42.3%; in test [5] (setting [7]) it was 51%; in test [5] (setting [8]) it was 61%; in test [5] (at 50.0 µM) it was 15%. The figures for the growth inhibition in test [6] (setting [7]), in test [6] (setting [8]) and in test [6] (at 50.0 µM) were 57%, 55% and 54.6%, respectively.

Take `C/C(=N\NC(=S)N1CCC1)c1ccccn1`: the growth inhibition is 91% (active) in test [1] (setting [7]); 96% (active) in test [1] (setting [8]); 88% (active) in test [2] (setting [7]); 98% (active) in test [2] (setting [8]); 92% (active) in test [3] (setting [7]); 99% (active) in test [3] (setting [8]). For the same molecule, the growth inhibition in test [3] (at 50.0 µM) is 87.8% (active); in test [4] (setting [7]) it was 93% (active); in test [4] (setting [8]), 96% (active); in test [4] (at 50.0 µM), 87% (active); in test [5] (setting [7]), 94% (active); in test [5] (setting [8]), 98% (active). For the same molecule, the values for the growth inhibition in test [5] (at 50.0 µM), in test [6] (setting [7]) and in test [6] (setting [8]) were 87.5% (active), 93% (active) and 96% (active), respectively.

`CC12CCC(O)CC1=CCC1C2CCC2(C)C3=NN=CC3CC12` (configuration not stated): the growth inhibition in test [1] (setting [7]) is 38%; in test [1] (setting [8]) it was 99% (active); in test [1] (at 50.0 µM), 96.6% (active); in test [2] (setting [7]) it was 16%; in test [2] (setting [8]) it was 100% (active); in test [2] (at 50.0 µM), 99.4% (active). The growth inhibition in test [4] (setting [7]) was 7%; in test [4] (setting [8]), 100% (active); in test [4] (at 50.0 µM), 99.2% (active); in test [5] (setting [7]), 31%; in test [5] (setting [8]) it was 100% (active); in test [5] (at 50.0 µM) it was 99.3% (active). In addition, the growth inhibition is 50% in test [6] (setting [7]), 100% (active) in test [6] (setting [8]) and 99.5% (active) in test [6] (at 50.0 µM).

As to `CCCc1cc(=O)oc2c3c(c4c(c12)OC(C)(C)CC4)OC(C)[C@H](C)[C@@H]3O` (some centres not stated), the growth inhibition is 36% in test [1] (setting [7]); 90% (active) in test [1] (setting [8]); 83.7% (active) in test [1] (at 50.0 µM); 36% in test [2] (setting [7]); 92% (active) in test [2] (setting [8]); 85.6% (active) in test [2] (at 50.0 µM). The growth inhibition is 27% in test [4] (setting [7]); 93% (active) in test [4] (setting [8]); 85.2% (active) in test [4] (at 50.0 µM); 12% in test [5] (setting [7]); 90% (active) in test [5] (setting [8]); 80.1% (active) in test [5] (at 50.0 µM). For the same molecule, the growth inhibition in test [6] (setting [7]) was 31%; in test [6] (setting [8]), 94% (active); in test [6] (at 50.0 µM) it was 77% (active).

On to `CC(C)(C)N/N=C(/Cc1nc2c3c(ccc2[nH]c1=O)C(=O)c1ccccc1C3=O)C(=O)NC1=C(Cl)C(=O)c2ccccc2C1=O`, for which the growth inhibition in test [1] (setting [7]) is 27%; in test [1] (setting [8]) it was 91% (active); in test [1] (at 50.0 µM), 82.8% (active); in test [2] (setting [7]) it was 0%; in test [2] (setting [8]), 62%; in test [2] (at 50.0 µM), 46.6%. Besides, the growth inhibition in test [4] (setting [7]) is -24%; in test [4] (setting [8]), 39%; in test [4] (at 50.0 µM), 21.7%; in test [5] (setting [7]), 13%; in test [5] (setting [8]), 83% (active); in test [5] (at 50.0 µM), 67.1%. In addition, the growth inhibition in test [6] (setting [7]) was 21%; in test [6] (setting [8]), 79% (active); in test [6] (at 50.0 µM), 42.4%.

Consider `CC(C)(C)C(=O)CC(c1ccccc1)c1ccccc1`, for which the growth inhibition in test [1] (setting [7]) is 11%; in test [1] (setting [8]), 20%; in test [2] (setting [7]), -1%; in test [2] (setting [8]) it was 3%; in test [3] (setting [7]), 5%; in test [3] (setting [8]), 30%. Further, the growth inhibition in test [4] (setting [7]) is 12%; in test [4] (setting [8]), 0%; in test [5] (setting [7]) it was 10%; in test [5] (setting [8]), 22%; in test [6] (setting [7]), -13%; in test [6] (setting [8]), 9%.

Consider `Clc1ccccc1C(c1ccccc1)(c1ccccc1)n1ccnc1`, for which the growth inhibition in test [1] (setting [7]) is 44%; in test [1] (setting [8]), 99% (active); in test [1] (at 50.0 µM), 99.3% (active); in test [3] (setting [7]), 53%; in test [3] (setting [8]) it was 99% (active); in test [3] (at 50.0 µM) it was 99.6% (active). For the same molecule, the growth inhibition is 18% in test [4] (setting [7]); 99% (active) in test [4] (setting [8]); 99.2% (active) in test [4] (at 50.0 µM); 34% in test [5] (setting [7]); 99% (active) in test [5] (setting [8]); 99.6% (active) in test [5] (at 50.0 µM). In addition, the growth inhibition in test [6] (setting [7]) was 30%; in test [6] (setting [8]), 99% (active); in test [6] (at 50.0 µM), 99.7% (active).

On to `O=C1Nc2ccc(Br)cc2C1=O`, for which the growth inhibition in test [1] (setting [7]) was -8%; in test [1] (setting [8]), 95% (active); in test [1] (at 50.0 µM), 96.9% (active); in test [2] (setting [7]), -31%; in test [2] (setting [8]), 64%; in test [2] (at 50.0 µM) it was 99.7% (active). The growth inhibition in test [4] (setting [7]) was -6%; in test [4] (setting [8]), 36%; in test [4] (at 50.0 µM) it was 66.9%; in test [5] (setting [7]), -13%; in test [5] (setting [8]), 98% (active); in test [5] (at 50.0 µM) it was 99.4% (active). Besides, the figures for the growth inhibition in test [6] (setting [7]), in test [6] (setting [8]) and in test [6] (at 50.0 µM) were -9%, 91% (active) and 99.6% (active), respectively.
